Data on 35 molecules can be found in PubChem BioAssay (NCATS).
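Note: cells exposed to compound for 48 h before reading.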

One experiment can be described thus: Cell Proliferation Assay against the TMD8 Cell Line (AID 651645). Conditions: TMD8 DLBCL cell line proliferation/viability; at 46.1 µM (top of the series) unless noted. The procedure, abridged:
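500 TMD8 cells/well, RPMI + Glutamax, no phenol red, 5% FBS; cpd added immediately; 48 h, 37C, 5% CO2; CellTiter-Glo, luminescence. Controls: DMSO = 100%, bortezomib 9.2 uM final = 0%.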
For the molecule `COc1c(Cl)cc2c([nH]c3cnccc32)c1NC(=O)c1cccnc1C`, the viability (% of control) came to 68.9%.
Regarding `c1ccc(-c2nn3c(c2-c2ccnc4cc(OCCN5CCOCC5)ccc24)CCC3)nc1`, the viability (% of control) is 41.4%.
`Cc1cc(C=c2sc3nc4ccccc4n3c2=O)c(C)n1-c1ccccc1`: the viability (% of control) came to 43.9%.
The same measure, in the same setting: the value for `COc1ccccc1-c1cccc(-c2c(O)c3cc(C#N)c(Cl)cc3[nH]c2=O)c1` was 86.6%; that for `CCOc1ccn(-c2ccc(F)cc2)c(=O)c1C(=O)Nc1ccc(Oc2ccnc(N)c2Cl)c(F)c1` was 53.5%.
Same read-out and setting: then `COc1ccc(-c2c(-c3ccc(O)cc3O)n[nH]c2C)cc1`, with 86.4%; and `Cc1cccc(-c2nn(C(=S)Nc3ccccc3)cc2-c2ccnc3ccccc23)n1`, with 60.3%.
On the same count and under the same terms, the value for `O=C(O)c1ccc(-c2c[nH]c3ccc(-c4ccccc4)cc23)cc1C1CCCC1` was 83.2%.
For the molecule `COc1cc(Nc2ncc3c(n2)-c2ccc(Cl)cc2C(c2c(F)cccc2OC)=NC3)ccc1C(=O)O`, the viability (% of control) was 31.4%.
The same measure, in the same setting: then `CCC(C)n1ncn(-c2ccc(N3CCN(c4ccc(OC[C@H]5CO[C@](Cn6cncn6)(c6ccc(Cl)cc6Cl)O5)cc4)CC3)cc2)c1=O` (stereo not given in full), with 77.9%; and `CC1(C)CNc2cc(NC(=O)c3cccnc3NCc3ccncc3)ccc21`, with 49.2%; and `CCCCCCCc1ccc(CCc2cccc(O)c2C(=O)O)cc1`, with 64.1%.
Still for that read-out and setting: the value for `CNC(=O)c1ccc(N2C(=S)N(c3ccc(C#N)c(C(F)(F)F)c3)C(=O)C2(C)C)cc1F` was 78.7%; that for `Cc1cc(SCc2sc(-c3ccc(C(F)(F)F)cc3)nc2C)ccc1OCC(=O)O` was 88.2%; that for `Cc1cc2c(F)c(Oc3ncnn4cc(OC[C@@H](C)O)c(C)c34)ccc2[nH]1` was 42.5%.
For the molecule `CN(C)c1ccc(C2Nc3ccc4ccccc4c3C3=C2C(=O)CC(C)(C)C3)cc1Br` (stereo not given), the viability (% of control) came to 64.8%.
The same measure, in the same setting: the value for `CN(C)c1ccc(Nc2nc(N)n(C(=O)c3c(F)cccc3F)n2)cc1` was 28.9%; that for `O=C(C1CC1)N1CC[C@@H](Cn2c(-c3ccc(-c4ccc5occc5c4)cc3)nc3cnccc32)C1` was 5.56%; that for `O=C(OCC#CCSc1nnc(-c2ccc3ccccc3c2)o1)c1cc2ccccc2s1` was 90%.
Same read-out and setting: then `COCCNCCCn1c(C(=O)CF)c(-c2ccc(C)cc2)c2c(N)ncnc21`, with 75.8%.
On the same count and under the same terms, then `CCOc1ccc(Cc2cc([C@@H]3O[C@H](CO)[C@@H](O)[C@H](O)[C@@H]3O)ccc2Cl)cc1`, with 87.2%; and `NC(=O)c1ccc(-c2nc(-c3ccc4c(c3)OCCO4)c(-c3ccccn3)[nH]2)cc1`, with 83.2%.

The nature of another experiment: Cell Proliferation Assay against the HBL1 Cell Line (AID 651646). The note with it: HBL1 DLBCL cells; at 46.1 µM (top of the series) unless noted. The essentials: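 500 log-phase HBL1 cells per well in phenol red-free RPMI with 5% FBS were treated with compounds for 48 h at 37 °C, 5% CO2. Viability was read by CellTiter-Glo luminescence, normalized to DMSO (100%) and 9.2 uM bortezomib final (0%).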
On to `OCCC#Cc1nc(-c2ccc(F)cc2)c(-c2ccncc2)n1CCCc1ccccc1`, for which the viability, percent of control turned out to be 55.3%.
Still for that read-out and setting: the value for `CCC(C)(C)C(=O)O[C@H]1C[C@@H](C)C=C2C=C[C@H](C)[C@H](CC[C@@H]3C[C@@H](O)CC(=O)O3)[C@H]21` was 94.3% [at 15.4 µM].
On the same count and under the same terms, the value for `Cc1cc([C@@H](C)Nc2ccccc2C(=O)O)c2nc(N3CCOCC3)cc(=O)n2c1` was 45.6%; that for `COc1cc(F)c(F)c(Nc2ccc(I)cc2F)c1NS(=O)(=O)C1(C[C@H](O)CO)CC1` was 62.4%.
Still for that read-out and setting: the value for `C[C@]1(c2nc3c(C(N)=O)cccc3[nH]2)CCCN1` was 89.5%.
With `CCCn1c(=O)c2[nH]c(C34CC5CC3C[C@@H](C5)C4)nc2n(CCC)c1=O`, the viability, percent of control is 60.2%.
Still for that read-out and setting: then `C/C(=C\C(=O)Nc1ccccc1C(=O)O)c1ccc2ccccc2c1`, with 70.3%.
Still for that read-out and setting: the value for `CC[C@H](Nc1ncnc2nc[nH]c12)c1nc2cccc(F)c2c(=O)n1-c1ccccc1` was 68.9%; that for `COc1ccc(COc2cc3oc(=O)c4cc(C(C)O)ccc4c3cc2OC)cc1` (stereo not given) was 45.7%; that for `CC(C)(C)OC(=O)CN(Cc1ccc(Cl)cc1)Cc1ccc([N+](=O)[O-])s1` was 47%.
On the same count and under the same terms, then `CCn1c(-c2nonc2N)nc2c(C#CC(C)(C)O)ncc(OC[C@H]3CCCNC3)c21`, with 70.2%.
As to `CN(C)C(=O)c1ccc(S(=O)(=O)c2ccc(NC(=O)[C@@](C)(O)C(F)(F)F)c(Cl)c2)cc1`, the viability, percent of control is 86.5%.
As for `Cc1c(CCOc2ccc(C(=O)O)cc2)c2cc(Cl)ccc2n1C(c1ccccc1)c1ccccc1`, the viability, percent of control was 34.4%.
Still for that read-out and setting: then `c1ccc(-c2nn3c(c2-c2ccnc4cc(OCCN5CCOCC5)ccc24)CCC3)nc1`, with 77.9%; and `Cc1cc(C=c2sc3nc4ccccc4n3c2=O)c(C)n1-c1ccccc1`, with 43.7%; and `COc1ccccc1-c1cccc(-c2c(O)c3cc(C#N)c(Cl)cc3[nH]c2=O)c1`, with 80.1%.
The same measure, in the same setting: then `CCOc1ccn(-c2ccc(F)cc2)c(=O)c1C(=O)Nc1ccc(Oc2ccnc(N)c2Cl)c(F)c1`, with 68.6%.
On the same count and under the same terms, the value for `O=C(O)c1ccc(-c2c[nH]c3ccc(-c4ccccc4)cc23)cc1C1CCCC1` was 93.3%.
As to `COc1cc(Nc2ncc3c(n2)-c2ccc(Cl)cc2C(c2c(F)cccc2OC)=NC3)ccc1C(=O)O`, the viability, percent of control was found to be 53%.
The same measure, in the same setting: then `CCCCCCCc1ccc(CCc2cccc(O)c2C(=O)O)cc1`, with 51.5%.
The same measure, in the same setting: the value for `CNC(=O)c1ccc(N2C(=S)N(c3ccc(C#N)c(C(F)(F)F)c3)C(=O)C2(C)C)cc1F` was 83.2%; that for `Cc1cc(SCc2sc(-c3ccc(C(F)(F)F)cc3)nc2C)ccc1OCC(=O)O` was 114%; that for `Cc1cc2c(F)c(Oc3ncnn4cc(OC[C@@H](C)O)c(C)c34)ccc2[nH]1` was 34.5%.
Still for that read-out and setting: then `CN(C)c1ccc(C2Nc3ccc4ccccc4c3C3=C2C(=O)CC(C)(C)C3)cc1Br` (stereo not given), with 69.1%; and `CN(C)c1ccc(Nc2nc(N)n(C(=O)c3c(F)cccc3F)n2)cc1`, with 46.5%; and `O=C(C1CC1)N1CC[C@@H](Cn2c(-c3ccc(-c4ccc5occc5c4)cc3)nc3cnccc32)C1`, with 48.4%.
For `O=C(OCC#CCSc1nnc(-c2ccc3ccccc3c2)o1)c1cc2ccccc2s1`, the viability, percent of control came out at 86.3%.
The same measure, in the same setting: then `COCCNCCCn1c(C(=O)CF)c(-c2ccc(C)cc2)c2c(N)ncnc21`, with 86.2%.
